# Source: the supplement of paper PMC12645437, “Orthogonal IMiD-Degron Pairs Induce Selective Protein Degradation in Cells” (ACS Chemical Biology, 2025)
# In all, about 8,300 sequences were measured (“log2 fold change of degron read counts, EGFP-low vs EGFP+ sorted cells (limma voom), compound-induced degradation”: median about -1.1, highest 2% from about 3.2 on). Shown is part of a subset that was picked to be rich in the highest values.
# Target: T1, CRBN, Q96SW2
# T1 chain: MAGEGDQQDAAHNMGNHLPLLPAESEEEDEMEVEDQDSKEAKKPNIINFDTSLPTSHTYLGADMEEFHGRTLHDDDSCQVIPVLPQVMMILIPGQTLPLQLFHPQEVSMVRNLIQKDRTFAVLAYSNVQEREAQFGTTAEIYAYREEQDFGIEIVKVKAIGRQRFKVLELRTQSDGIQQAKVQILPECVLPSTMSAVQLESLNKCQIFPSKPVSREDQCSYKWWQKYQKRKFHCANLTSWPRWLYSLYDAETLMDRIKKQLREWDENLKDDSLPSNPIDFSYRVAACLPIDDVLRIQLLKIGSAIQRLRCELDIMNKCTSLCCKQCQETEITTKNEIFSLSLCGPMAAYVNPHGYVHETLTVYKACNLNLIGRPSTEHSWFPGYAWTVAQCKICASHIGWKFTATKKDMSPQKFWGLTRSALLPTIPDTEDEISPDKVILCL
# Experiment: log2 fold change of degron read counts, EGFP-low vs EGFP+ sorted cells (limma voom), compound-induced degradation; higher = more compound-induced degradation of the degron-EGFP fusion; degrons are variants of IKZF1/3 zinc finger 2; compound dose not given here
# Conditions: Jurkat, 18 h
# [1] = compound: compound 19 (5-tert-butyl-thalidomide)
# [2] = compound: compound 22 (5-morpholino-thalidomide)
# [3] = compound: compound 33 (diphenyl IMiD analogue)
# 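Further: pooled lentiviral library of zinc finger degron-EGFP fusions in mCherry-positive Jurkat cells, FACS-sorted after compound exposure, with degron abundance counted by next-generation sequencing.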
Sequence,log2 fold change of degron read counts [1],log2 fold change of degron read counts [2],log2 fold change of degron read counts [3],log2 fold change of degron read counts (compound: thalidomide)
"FGCEVCGASFTQKGNLLRHIKL [46F_47G_49E_50V_52G_53A_54S_55F_67L_, Q9UKT9]",3.37,2.27,1.58,0.816
"FWCNVCGASFTQKGNLLRHIKL [46F_47W_49N_50V_52G_53A_54S_55F_67L_, Q9UKT9]",1.46,3.01,1.08,-0.303
"FSCEVCGASFTQKGNLLRHIKL [46F_47S_49E_50V_52G_53A_54S_55F_67L_, Q9UKT9]",3.58,2.8,2.27,1.63
"FWCEVCGASFTQKGNLLRHIKL [46F_47W_49E_50V_52G_53A_54S_55F_67L_, Q9UKT9]",3.77,3.54,2.67,1.37
"FDCEVCGASFTQKGNLLRHIKL [46F_47D_49E_50V_52G_53A_54S_55F_67L_, Q9UKT9]",2.81,0.541,0.131,0.979
"FCCEVCGASFTQKGNLLRHIKL [46F_47C_49E_50V_52G_53A_54S_55F_67L_, Q9UKT9]",3.45,2.85,2.25,2.34
"FTCEVCGASFTQKGNLLRHIKL [46F_47T_49E_50V_52G_53A_54S_55F_67L_, Q9UKT9]",2.27,2.96,2.53,3.12
"FKCEVCGASFTQKGNLLRHIKL [46F_47K_49E_50V_52G_53A_54S_55F_67L_, Q9UKT9]",1.43,-1.05,-2,0.154
"FECEVCGASFTQKGNLLRHIKL [46F_47E_49E_50V_52G_53A_54S_55F_67L_, Q9UKT9]",2.09,-1.03,1.48,2.32
"FQCEQCGAAFTQKGNLLRHIKL [46F_47Q_49E_50Q_52G_53A_54A_55F_67L_, Q9UKT9]",-0.398,0.724,0.313,3.01
"LTCNQCGFPCTQKGNLLRHIKL [46L_47T_49N_50Q_52G_53F_54P_55C_67L_, Q9UKT9]",-2.43,-2.96,-2.54,-1.71
"FTCEVCGAFFTQKGNLLRHIKL [46F_47T_49E_50V_52G_53A_54F_55F_67L_, Q9UKT9]",-0.934,-0.537,0.743,0.936
"FSCDQCGAMFTQKGNLLRHIKL [46F_47S_49D_50Q_52G_53A_54M_55F_67L_, Q9UKT9]",-1.8,-2.9,-1.87,-2.82
"FSCPQCGAAFTQKGNLLRHIKL [46F_47S_49P_50Q_52G_53A_54A_55F_67L_, Q9UKT9]",0.138,-0.952,1.89,-0.879
"FWCPICGHMFTQKGNLLRHIKL [46F_47W_49P_50I_52G_53H_54M_55F_67L_, Q9UKT9]",-0.107,-0.117,0.131,-0.274
"LHCPICGFMCTQKGNLLRHIKL [46L_47H_49P_50I_52G_53F_54M_55C_67L_, Q9UKT9]",2.17,2.35,2.28,1.44
"FVCEQCGATFTQKGNLLRHIKL [46F_47V_49E_50Q_52G_53A_54T_55F_67L_, Q9UKT9]",-2.6,-1.48,0.0752,-0.452
"FLCNQCGADFTQKGNLLRHIKL [46F_47L_49N_50Q_52G_53A_54D_55F_67L_, Q9UKT9]",-2.76,-3.21,-2.79,-2.29
"FYCEICGHEFTQKGNLLRHIKL [46F_47Y_49E_50I_52G_53H_54E_55F_67L_, Q9UKT9]",-2.18,-2.9,-1.81,-2.55
"FYCPQCGAFFTQKGNLLRHIKL [46F_47Y_49P_50Q_52G_53A_54F_55F_67L_, Q9UKT9]",0.239,0.269,0.837,-1.07
"FFCEVCGASFTQKGNLLRHIKL [46F_47F_49E_50V_52G_53A_54S_55F_67L_, Q9UKT9]",3.45,3.66,2.48,1.61
"FNCEVCGASFTQKGNLLRHIKL [46F_47N_49E_50V_52G_53A_54S_55F_67L_, Q9UKT9]",3.22,1.38,0.489,0.435
"FLCEVCGASFTQKGNLLRHIKL [46F_47L_49E_50V_52G_53A_54S_55F_67L_, Q9UKT9]",1.64,-0.285,1.43,1.45
"FICNICGAGFTQKGNLLRHIKL [46F_47I_49N_50I_52G_53A_54G_55F_67L_, Q9UKT9]",-0.991,1.17,1.13,1.71
"FTCEICGRFFTQKGNLLRHIKL [46F_47T_49E_50I_52G_53R_54F_55F_67L_, Q9UKT9]",-1.56,-2.16,-1.26,-1.11
"FSCPICGHHFTQKGNLLRHIKL [46F_47S_49P_50I_52G_53H_54H_55F_67L_, Q9UKT9]",-1.98,-2.66,-2,-1.93
"FDCPICGRVFTQKGNLLRHIKL [46F_47D_49P_50I_52G_53R_54V_55F_67L_, Q9UKT9]",-0.729,-0.635,1.53,1.97
"FLCNVCGAAFTQKGNLLRHIKL [46F_47L_49N_50V_52G_53A_54A_55F_67L_, Q9UKT9]",-1.6,-2.27,-0.522,-0.568
